About 890 (59%) of roughly 1,500 compounds were called active.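 How the source made its calls: active means inhibition of the choline-evoked signal at any tested dose together with a fitted dose-response curve; inactive means no inhibition at any dose or no curve.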 So high a share suggests a set chosen from earlier hits. Only a sample is shown. Potency and affinity values are given separately.
The compounds below were run against High affinity choline transporter 1 (Homo sapiens) (UniProt Q9GZV3) (assay: human choline transporter blockers, potency – cell-based, 5-point CRC, membrane potential dye, dose response (AID 504840)). Details: HEK293-CHT, choline-induced depolarization, CHT with LV-to-AA double alanine mutation; series mostly up to 37 µM.
Chain of High affinity choline transporter 1 (Homo sapiens) (Q9GZV3 whole entry, looked up): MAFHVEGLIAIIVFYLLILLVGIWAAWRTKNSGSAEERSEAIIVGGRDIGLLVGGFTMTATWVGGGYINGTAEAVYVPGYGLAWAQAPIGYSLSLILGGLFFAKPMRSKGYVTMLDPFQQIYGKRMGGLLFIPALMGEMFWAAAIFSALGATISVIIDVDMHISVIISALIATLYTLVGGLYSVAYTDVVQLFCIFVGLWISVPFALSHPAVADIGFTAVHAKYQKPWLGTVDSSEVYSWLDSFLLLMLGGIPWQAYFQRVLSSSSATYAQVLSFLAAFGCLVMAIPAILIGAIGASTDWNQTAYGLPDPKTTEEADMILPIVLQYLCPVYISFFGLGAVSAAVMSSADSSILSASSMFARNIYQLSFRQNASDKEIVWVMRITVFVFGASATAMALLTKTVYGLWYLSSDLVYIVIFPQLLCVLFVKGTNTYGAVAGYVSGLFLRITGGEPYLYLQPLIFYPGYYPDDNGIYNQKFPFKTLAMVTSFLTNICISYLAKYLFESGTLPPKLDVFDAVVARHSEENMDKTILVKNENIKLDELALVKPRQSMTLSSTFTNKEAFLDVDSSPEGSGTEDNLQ

outcome, inactive:
C/C(=N\NC(=O)c1ccccc1O)C1C(=O)c2ccccc2C1=O
COC(=O)C1CN(C(=O)C(C)Oc2ccccc2Cl)c2ccccc2O1 (stereo unspecified)
CC(NC(=O)Cn1nc(-c2ccccc2)c2ccccc2c1=O)c1ccccc1 (stereo unspecified)
O=c1c2cc(Br)ccc2nc(-c2cccc(C(F)(F)F)c2)n1O
CCn1c(SCC(=O)N=Nc2c(O)[nH]c3ccccc23)nc2ccccc21
OC(CNCC#Cc1ccccc1)c1ccccc1 (stereo unspecified)
O=C(Nc1cc(F)ccc1F)C1CCCN(c2ncnc3c2nc2n3CCCCC2)C1 (stereo unspecified)
O=C(C1CCCN(c2ncnc3c2nc2n3CCCCC2)C1)N1CCN(c2cccc(Cl)c2)CC1 (stereo unspecified)
COc1ccc(Cl)cc1NC(=O)C1CCCN(c2ncnc3c2nc2n3CCCCC2)C1 (stereo unspecified)
Cc1ccc(N2CCN(C(=O)C3CCCN(c4ncnc5c4nc4n5CCCCC4)C3)CC2)c(C)c1 (stereo unspecified)
O=C(c1cccs1)C1C(c2ccc(Br)cc2)NC(=S)NC1(O)C(F)(F)F (stereo unspecified)
COc1ccc(Cl)c2sc(N(CCN(C)C)C(=O)c3ccc4c(c3)OCCO4)nc12
Cc1[nH]n(-c2ccccc2)c(=O)c1N=Nc1c(O)cc(S(=O)(=O)N(C)C)c2ccccc12
COc1cccc(N2CCN(c3ncnc4c3[nH]c3ccc(F)cc34)CC2C)c1 (stereo unspecified)
COCCNc1c2c(nc3c(-c4ccccc4)c(C)nn13)CCCC2
CN1CCN(Cc2ccc(Sc3ccc(Cl)cc3)c([N+](=O)[O-])c2)CC1
CCOC(=O)N1CCN(C(=O)CCCn2c(=S)[nH]c3ccc(Br)cc3c2=O)CC1
CC1=NN(C(=O)c2ccc(Br)cc2)C(O)(C(F)(F)OC(F)(F)F)C1 (stereo unspecified)
O=C(Nc1ccccc1O)c1ccccc1O
CCc1nc(NCc2ccccn2)c2oc3ccccc3c2n1
O=C1c2ccccc2C(=O)c2c(Nc3ccc(CCO)cc3)ccc(O)c21
COc1cc(C(CCN2CCCC(C)C2)c2c(OC)cc(OC)c3c(-c4ccccc4)cc(=O)oc23)cc(OC)c1OC (stereo unspecified)
O=C(CCCSc1nc2ccccc2[nH]1)N1CCN(c2ccccc2)CC1
CN1CCN(c2ccc(S(=O)(=O)N3CCCCC3)cc2NC(=O)CSCc2ccccc2)CC1
Cc1cc(C)nc(SCc2cc(=O)c(OC(=O)c3ccc(S(=O)(=O)N4CCCC4)cc3)co2)n1
CC(C)[C@H](NC(=O)c1ccccc1)C(=O)OCC(=O)c1ccc2c(c1)NC(=O)CO2
O=C(CCl)N(c1ccc(Cl)cc1)c1c[nH]c2ccccc12
O=C(Nc1cc([N+](=O)[O-])ccc1O)c1cccc([N+](=O)[O-])c1
Oc1ccc(-c2nc(-c3ccc(O)c(O)c3)cs2)cc1
Cc1cccc2sc(N(CCCN(C)C)C(=O)c3ccc(Cl)s3)nc12
Cc1oc(C(=O)O)cc1COc1ccc2c3c(c(=O)oc2c1C)CCC3
O=[N+]([O-])c1ccc(O)c(/C=N/NC2=NS(=O)(=O)c3ccccc32)c1
c1cc(Nc2ncnc3sccc23)cc(-c2nnc3n2CCCCC3)c1
O=c1c2cc(NC(=S)NC3CCCCC3)ccc2nc2n1CCCCC2
CCCn1c(=O)c2c(nc3n2CCCN3CCc2ccc(OC)c(OC)c2)n(C)c1=O
O=C(NNc1ccc(C(F)(F)F)cc1[N+](=O)[O-])c1ccc(NS(=O)(=O)c2ccc(F)cc2)cc1
O=C(NNc1nc(-c2ccccc2)cs1)c1ccc(F)cc1
O=C(NCc1nc(-c2ccccc2)cs1)c1ccccc1
C=CCNC(=O)c1onc(CSc2ccc(C(C)C)cc2)c1C(=O)O
CC(=O)C(Sc1nn(C)c(=S)s1)C(=O)Nc1ccccc1 (stereo unspecified)
CN1CCN(CCOCCOc2ccc(Br)cc2Cl)CC1
CCOc1cc(/C=C2\N=C(SC)SC2=O)cc([N+](=O)[O-])c1OC(C)=O
COC(=O)C(C)Sc1nc2c(c(=O)[nH]c(=O)n2C)n1CCC(C)C (stereo unspecified)
O=S(=O)(Nc1nc(-c2ccccc2)cs1)c1cccc(C(F)(F)F)c1
O=C(Nc1nc(-c2ccccc2)cs1)c1ccc(=O)[nH]c1
N#Cc1ccc(C2=NC(C(F)(F)F)(C(F)(F)F)c3c(n(Cc4ccco4)c(=O)[nH]c3=O)N2)cc1
O=C(Nc1ccc(S(=O)(=O)NC2=NCCCCC2)cc1)C1COc2ccccc2O1 (stereo unspecified)
O=C(CC1C(=O)NCCN1C(=O)Nc1ccccc1)Nc1cc(Cl)cc(Cl)c1 (stereo unspecified)
CCCCc1cc(=O)oc2cc(O)cc(O)c12
CN1CCN(CC(=O)Nc2nc(-c3c[nH]c4ccccc34)cs2)CC1
Nc1cc(N2CCCCCC2)c2nonc2c1[N+](=O)[O-]
O=C(NNc1ccc([N+](=O)[O-])cc1[N+](=O)[O-])c1ccco1
COc1ccc2c(c1)c(C(O)CN1CCC(Cc3ccccc3)CC1)c(C)n2C (stereo unspecified)
CC1(C)c2cc(Cl)ccc2-n2c1cc(O)c(-c1ccccc1)c2=O
CCCCCn1c(CCNC(=O)CCC)nc2ccccc21
CCOC(=O)c1c(CCl)nc2ccccc2c1C
Cc1occc1C(=O)NNS(=O)(=O)c1ccc([N+](=O)[O-])cc1
Cc1occc1C(=O)NNC(=S)NC(=O)COc1ccc(Cl)cc1Cl
O=C(O)c1ccccc1-c1ccccc1C(=O)Nc1ccc(-c2nc3cc(Cl)ccc3o2)cc1
Cc1cccc(N2CCN(C(=O)C3CCN(c4ncnc5c4nc4n5CCCCC4)CC3)CC2C)c1 (stereo unspecified)
CCn1c(SCC(=O)c2ccccc2)nnc1-c1cccs1
CCC(Sc1nnc(-c2ccc(C)c(Cl)c2)n1CC)C(=O)Nc1nccs1 (stereo unspecified)
Cc1c(O)ccc(/C(Cc2ccc3ccccc3n2)=N\N)c1O
C=CCNc1nc(SCC=C)nc2ccsc12
N#C/C(=C(/O)CCl)c1nc(-c2ccccc2)cs1
O=C(c1cccc(Oc2ccc([N+](=O)[O-])cc2Cl)c1)N1CCCCC1
COc1ccc(Nc2nc3ccccc3n2C)cc1
O=C(Nc1ccc(Br)cc1Cl)Nn1cnnc1
S=C(NCc1ccccn1)Nc1ccc(Cl)cc1Cl
O=C(NC1CCCCC1)C(c1ccc2ncccc2c1)N(Cc1ccc(F)cc1)C(=O)c1ccc2c(c1)OCCO2 (stereo unspecified)
O=C(NCCc1ccc2c(c1)OCCO2)c1cc2ccccc2o1
COc1ccc(CN(C(=O)c2cccs2)C(C(=O)NC2CCCCC2)c2ccc3ncccc3c2)cc1 (stereo unspecified)
COc1ccc(CN(C(=O)c2ccc3c(c2)OCCO3)C(C(=O)NC2CCCCC2)c2ccc3ncccc3c2)cc1 (stereo unspecified)
NC1=NC2(CCCCCC2)n2c(nc3ccccc32)N1
Cc1ccc(-c2csc3ncn(CC#N)c(=O)c23)cc1
CC1=C(C(=O)Nc2cccc(C(=O)NC3CCCC(C)C3C)c2)SCCO1 (stereo unspecified)
Cc1ccc(NNC(=O)c2cccs2)cc1Cl
Cc1ccc(Nc2cc(C(=O)NCCCN3CCOCC3)c3ccccc3n2)cc1C
CCNc1nc2[nH]c(=O)c3c(c2s1)OC(N)=C(C#N)C3c1ccc(C)cc1 (stereo unspecified)
Cc1noc(C)c1COC(=O)c1ccc(F)c(S(=O)(=O)N2CCCCC2)c1
CCc1nnc(NC(=O)c2cc(S(=O)(=O)N(CC)CC)ccc2Cl)s1
CC[N+]1(CC)CC2=Cc3c(ccc4ccccc34)CC2C1 (stereo unspecified)
O=C(CN1CCN(Cc2ccc(Cl)cc2)CC1)N1CCc2ccccc21
CCc1ccc(NCc2nc(-c3ccccc3)no2)cc1
Cc1ccc(-c2noc(CNc3ccccc3)n2)cc1
O=C(CCCN1C(=O)CSc2ncccc21)N1CCN(c2cccc(C(F)(F)F)c2)CC1
COC(=O)c1ccc(C(=O)N2CCCC(Nc3ccc(C(C)C)cc3)C2)nc1 (stereo unspecified)
CC(C)c1cc(C(=O)N2CCCC(CCC(=O)N3CCN(c4ccccn4)CC3)C2)no1 (stereo unspecified)
O=C(c1cc(COc2ccc(F)cc2Cl)on1)N1CCC(c2ccncc2)CC1
CCN(Cc1ccncc1)C(=O)c1cc(COc2c(C)cccc2C)on1
CC(C)n1cnc2c(N(C)c3cccc(Cl)c3)nc(N(CCO)CCO)nc21
N#C/C(=N\Nc1ccc(F)cc1)C(=O)C1CC1
N#C/C(=N\Nc1ccc([N+](=O)[O-])cc1)C(N)=S
CC(NC(=O)C1c2ccccc2Oc2ccccc21)C1CCCO1 (stereo unspecified)
CN(Cc1ccccc1)c1ccc(C(CC(N)=O)NC(=O)c2ccc(Br)cc2)cc1[N+](=O)[O-] (stereo unspecified)
O=C(O)c1ccc(N2C(=O)CSC2=S)cc1
Cc1ccc(Cl)cc1N1CCN(C(=O)Cc2c(C(=O)O)[nH]c3ccc(Cl)cc23)CC1
O=C(CCC(=O)N1CCN(c2ccccc2F)CC1)N1CCN(c2ccc(F)cc2)CC1
CCC(=O)Nc1cc(Cl)ccc1N1CCN(C(=O)CC)CC1
NC(N)=N/N=C/c1ccc(Cl)c(Cl)c1
O=C1OCCC1Sc1nc(-c2ccccc2)cs1 (stereo unspecified)
Cc1csc(C(C#N)C(=O)c2cc3ccccc3o2)n1 (stereo unspecified)
CC(C)n1c(=S)[nH]c2cc(C(F)(F)F)ccc21
CCCCNS(=O)(=O)c1ccc(NC(=O)c2c(-c3ccccc3Cl)noc2C)cc1
Cc1noc(NC(=O)c2c(-c3c(Cl)cccc3Cl)noc2C)c1[N+](=O)[O-]
Cc1cc(C)cc(OCC(O)CN2CCC(CN3C(=O)c4cccc5cccc(c45)C3=O)CC2)c1 (stereo unspecified)

Source: PubChem BioAssay AID504840 (Johns Hopkins Ion Channel Center, 2011)
